Screens: PubChem, several laboratories
An excerpt weighted towards active compounds, which were near 3.3% of everything screened.
Autofluor counter – flagged as autofluorescent in microsphere protease counterscreen. compound autofluorescence counterscreen, microsphere flow cytometry; stronger effect = higher value. fluorescence intensity (concentration not given with the values). actives 3.1% (n = 360,000); in the data active = fluorescence intensity above about 16000; inconclusive = no clear call, values can overlap the other calls
BoNT F protease – inhibitors of Botulinum neurotoxin F light chain protease; Multiplex microsphere protease cleavage assay, flow cytometry; inhibition, % at 10 µM; actives 0.22% (n = 360,000); in the data active = inhibition above about 35%, passing the limit was not always enough; inconclusive = no clear call, values can overlap the other calls; also: plate controls were buffer without enzyme for full effect and enzyme alone for no effect
PriA SSB inh – K. pneumoniae PriA-SSBct interaction inhibition; AID 1272365; inhibition, % at 33 µM; AlphaScreen SSBct-PriA binding, biotinylated peptide; actives 0.6% (n = 430,000); in the data active = inhibition mostly above about 37%, no sharp cut-off; inactive = mostly below about 20%;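 also: plate controls were negative control peptide for no effect and reference peptide for full effect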
BoNT-A LC inh2 – BoNT A light chain protease inhibition | actives 0.17% (n = 360,000) | multiplex microsphere protease substrate cleavage, flow cytometry | inhibition, % at 10 µM; also: plate controls were buffer without enzyme for full effect and enzyme alone for no effect
MazF activator – increases E. coli MazEF RNase cleavage of RNA | P0AE70 | FAM/BHQ RNA-DNA oligo cleavage fluorescence, 5 h | activation, % at 20 µM | actives 0.32% (n = 350,000); in the data active = activation above about 50%
Anthrax LF inh2 – blocks Bacillus anthracis lethal factor protease; P15917; multiplex microsphere protease cleavage assay, LF; inhibition, % at 10 µM; actives 0.12% (n = 360,000); AID 588501; also: plate controls were buffer without enzyme for full effect and enzyme alone for no effect
Target sequence (P15917 whole entry, looked up): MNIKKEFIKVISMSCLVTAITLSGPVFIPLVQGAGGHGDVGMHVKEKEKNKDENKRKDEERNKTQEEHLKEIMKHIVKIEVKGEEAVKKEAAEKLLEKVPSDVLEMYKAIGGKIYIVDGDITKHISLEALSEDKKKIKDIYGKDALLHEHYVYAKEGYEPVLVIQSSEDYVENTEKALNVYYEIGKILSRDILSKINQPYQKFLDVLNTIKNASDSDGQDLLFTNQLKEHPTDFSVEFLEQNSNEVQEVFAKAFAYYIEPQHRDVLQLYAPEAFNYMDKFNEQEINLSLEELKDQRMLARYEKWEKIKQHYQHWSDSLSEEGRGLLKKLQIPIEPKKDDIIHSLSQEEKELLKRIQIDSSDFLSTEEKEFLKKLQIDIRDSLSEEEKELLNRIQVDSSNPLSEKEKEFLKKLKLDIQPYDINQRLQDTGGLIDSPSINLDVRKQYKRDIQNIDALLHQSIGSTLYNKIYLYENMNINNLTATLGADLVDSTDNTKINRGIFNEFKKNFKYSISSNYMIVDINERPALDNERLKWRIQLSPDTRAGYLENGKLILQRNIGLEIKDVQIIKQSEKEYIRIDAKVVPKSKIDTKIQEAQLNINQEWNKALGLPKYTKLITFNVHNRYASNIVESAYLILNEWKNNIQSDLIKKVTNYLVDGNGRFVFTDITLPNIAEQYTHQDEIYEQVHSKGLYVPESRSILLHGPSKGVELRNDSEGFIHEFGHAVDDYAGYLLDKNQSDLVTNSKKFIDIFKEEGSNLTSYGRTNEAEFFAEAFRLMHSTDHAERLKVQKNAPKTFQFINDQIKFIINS
The depositor's hits bear a star; i = inactive; ? = inconclusive; / = no result shown; ! = repeats disagree. Rule as the data show it, unless noted: active = inhibition above about 30%; inconclusive = no clear call, values can overlap the other calls; inactive = below that.

SMILES	Autofluor counter	BoNT F protease	PriA SSB inh	BoNT-A LC inh2	MazF activator	Anthrax LF inh2
CC(C)CN(C1CCS(=O)(=O)C1)S(=O)(=O)c1ccc(Cl)c([N+](=O)[O-])c1 (centres undefined)	/	/	41*	/	/	/
CC(=NCc1cccnc1)c1c(O)n(-c2ccccc2C)c(=O)[nH]c1=O	20266*	-5	-5	-2	-4	2
Cc1ccc(S(=O)(=O)N2CCC(C(=O)OC(C)C(=O)NCc3ccc4c(c3)OCO4)CC2)cc1 (centres undefined)	23314*	-3	-8	?	-12	-1
CCCC1=C(C(=O)OCC)C2(C(=O)Nc3ccccc32)C(C#N)=C(N)O1 (centres undefined)	22790*	-1	-12	-1	7	0
FC(F)Oc1ccccc1NC(=S)NCc1ccco1	23284*	-3	-8	0	-3	-1
Cn1c(=O)[nH]c(=O)c2c1nc(CN1CCN(c3cccc(Cl)c3)CC1)n2CCN1CCOCC1	20987*	8	-15	?	13	3
C=CCn1c(O)c(C(C)=NNC(=S)Nc2ccccc2)c(=O)[nH]c1=O	/	/	-7	/	/	/
Cc1ccc2nc3cc([N+](=O)[O-])cc([N+](=O)[O-])c3cc2c1	4075	-11	-6	5	354*	-8
Cc1c(C(=O)N2CCN=C2SCc2cccc(C(F)(F)F)c2)cccc1[N+](=O)[O-]	/	/	12	/	/	/
CC(C)C(NC(=O)c1ccc(S(=O)(=O)N2CCOCC2)cc1)c1nc2ccccc2[nH]1 (centres undefined)	22568*	-3	-11	0	-6	-3
CC(C)N(Cc1ccccc1)S(=O)(=O)c1ccc(C(=O)N2CCCc3ccccc32)cc1	/	/	2	/	/	/
Cc1cc(N2CCOCC2)nc(CNS(=O)(=O)c2cccc(C(F)(F)F)c2)n1	/	/	-6	/	/	/
CC(C)(C)c1ccc(Oc2ccc(NC(=O)c3ccccc3C(=O)O)cn2)cc1	3836	48*	1	-4	-14	?
COc1ccc(-c2[nH]nc(N)c2C)cc1	/	/	-10	/	/	/
CC1CCN(C2=C(NS(=O)(=O)c3ccc(Br)cc3)C(=O)c3ccccc3C2=O)CC1	4284	-9	70*	-2	-16	-4
CCSc1nnc(CNC(=O)c2cccc(C(F)(F)F)c2)o1	/	/	-12	/	/	/
O=C(Cc1cc(-c2ccccc2)on1)Nc1ccc(C(F)(F)F)cc1	/	/	16	/	/	/
COc1ccc(OC)c(-c2ccc(=O)n(CCNC(=O)Nc3ccccc3OC)n2)c1	/	/	11	/	/	/
COC(=O)C1CCN(C(=O)/C=C/c2ccc(OC)cc2)CC1	?	i	-4	-21	4	35*
CCOC(=O)c1sc(=S)n(-c2ccc(Cl)cc2)c1SC	21737*	-1	-14	0	-13	-2
CC(C)(C)c1ccc(-c2csc(NNC3=NCCCCC3)n2)cc1	20221*	-9	33	?	6	-2
COc1ccc(-n2nc(C(=O)NCc3ccco3)c3c4ccccc4n(C)c3c2=O)cc1	3055	-2	-5	-1	16	-1
O=C(CCC(NC(=O)OCc1ccccc1)C(=O)OCC(=O)N1CCCCC1)OCC(=O)N1CCCCC1 (centres undefined)	21055*	6	-8	3	-4	-8
Cc1nc2c(sc3cccc(F)c32)c(=O)n1CC(=O)Nc1ccc(F)cc1Cl	/	/	-9	/	/	/
CCn1c2ccc(OC)cc2c2nc3ccccc3nc21	/	/	-67	/	18	/
SMILES	Autofluor counter	BoNT F protease	PriA SSB inh	BoNT-A LC inh2	MazF activator	Anthrax LF inh2
O=C1C(Cc2ccc(Br)cc2)SC(=Nc2ccccc2)N1c1ccccc1 (centres undefined)	2035	36*	-5	2	-6	-2
CCN(CC)CCn1c(=S)[nH]c2cc3c(cc2c1=O)OCO3	23550*	-2	-14	?	2	-1
Cn1cccc1C=NNC(=O)C1COc2ccc(C(C)(C)C)cc2O1 (centres undefined)	/	/	39*	/	/	/
O=S(=O)(c1ccc2ccccc2c1)N1CCSC1c1ccccc1Cl (centres undefined)	/	/	-9	/	/	/
CCOC(=O)c1[nH]c(C)c(/C(O)=C2\C(=O)C(=O)N(CCN(C)C)C2c2cccc(OC)c2OC)c1C (centres undefined)	18747*	3	/	3	-2	-4
CCC(C)(C)n1nnnc1C(c1cc2cc(C)cc(C)c2[nH]c1=O)N1CCCC1 (centres undefined)	10428	2	0	10	3	7
O=C(CSc1ccncc1)N1CCc2ncncc2C1	/	/	-8	/	/	/
Nc1nc(-c2ccn(S(=O)(=O)c3ccccc3)c2)cs1	/	/	17	/	/	/
O=[N+]([O-])c1ccccc1Cc1nc2ccccc2[nH]1	/	/	11	/	/	/
COc1ccc(S(=O)(=O)CC(=O)Nc2nc(-c3ccccn3)cs2)cc1	/	/	88*	/	/	/
Cc1ccsc1C1Nc2ccc3ncccc3c2C2=C1C(=O)CCC2 (centres undefined)	20032*	0	3	3	-3	1
Cn1nnc2c(=O)n(CC(=O)c3ccc(Cl)cc3)cnc21	/	/	-34	/	/	/
CS(=O)(=O)Nc1ccc2c(c1)CN(C(=O)C1CC1)CC2	/	/	-6	/	/	/
Nc1c(N)c2cccnc2c2ncccc12	/	/	95*	/	/	/
C=CCSc1nc(N)c(C#N)c(-c2ccc(C)cc2)c1C#N	4379	-5	7	0	6	-8
O=C(CCCn1c(=S)[nH]c2ccsc2c1=O)NCc1ccco1	19127*	2	-4	1	-1	-4
O=C(Nc1nc2c(s1)CN(Cc1ccccc1)CC2)C1CCC1	6373	-3	2	12	14	5
COc1ccc(-c2nc(-c3ccc(NC(=O)c4ccncc4)cc3)no2)cc1OC	5504	-2	-4	0	14	0
O=C(c1ccc(C(=O)N2CCCCCC2)cc1)N1CCCCCC1	3856	-3	-18	0	7	-6
CC(C)(C)NC(=O)CN(C(=O)CS(=O)CC(=O)Nc1ccc(F)cc1)c1ccc(Cl)cc1 (centres undefined)	20135*	2	-13	?	0	0
CSC1CC2CCC(C1)N2C(=O)CCc1ccc(F)c(C)c1 (centres undefined)	/	/	3	/	/	/
COc1ccc(-c2cc(C(=O)NC3CCCC3)no2)cc1OC	22323*	-1	-5	0	3	2
CN1C=CC=C/C1=C(/C#N)c1nc2ccccc2[nH]1	/	/	-11	/	/	/
Cn1nccc1C(=O)Nc1nc(-c2ccccn2)cs1	/	/	97*	/	/	/
COc1cc2c3nnc(-c4ccc(F)cc4)c-3cn(Cc3ccc(F)cc3)c2cc1OC	6354	-4	-12	2	118*	0
COc1cc2c(cc1OC)CN(C(=O)Cc1noc3ccccc13)CC2	/	/	4	/	/	/
O=[N+]([O-])c1cc(-n2cccc2)ccc1N1CCOCC1	4833	-2	47*	-1	-5	-3
